Most compounds without a hit are left out; they make up all but 0.96% or so of the library.
A647 fluor – qHTS Assay for Spectroscopic Profiling in A647 Spectral Region. 59,000 tested, under 10 active. max dye-equivalent concentration, M. AID 592, 2007. Compound fluorescence, A647 channel (570/671 nm), Tris buffer;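 further: values scaled relative to a standard on each plate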
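Compounds pinned into 100 mM Tris pH 8.0, 15 min at room temperature, then read with 570 nm excitation/671 nm emission filters. Fluorescence normalized to an on-plate six-point Alexa 647 standard curve, giving dye-equivalent concentration per compound concentration.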
TexasRed autofl – qHTS Assay for Spectroscopic Profiling in Texas Red Spectral Region. Compound fluorescence, Texas Red channel, 547/618 nm; stronger effect = higher value. max dye-equivalent concentration, M. actives 0.06% (n = 59,000); in the data active means max dye-equivalent concentration above about 10 nM; inconclusive means between about 1.1 nM and that limit
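Compound titrations in 100 mM Tris pH 8.0 were incubated 15 min at room temperature and read at 547 nm excitation / 618 nm emission. Texas Red six-point standard curve on each plate converted fluorescence to dye-equivalent concentration.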
Rhodamine autofl – qHTS Assay for Spectroscopic Profiling in Rhodamine Spectral Region; Rhodamine-region fluorescence, 547/598 nm, Tris buffer; stronger effect = higher value; max dye-equivalent concentration, M; actives 0.05% (n = 59,000); in the data active means max dye-equivalent concentration above about 11 nM; inconclusive means between about 1.1 nM and that limit
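Intrinsic compound fluorescence, ex 547 / em 598 nm, CCD imager. Tris 100 mM pH 8.0; 15 min RT. Output = rhodamine dye-equivalent concentration at each compound concentration.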
A488 fluor – qHTS Assay for Spectroscopic Profiling in A488 Spectral Region; actives 0.1% (n = 59,000); max dye equivalency, M; compound autofluorescence, A488 spectral region, dye equivalency; Compound Type: qHTS ECL - MLSMR
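Compound autofluorescence was read in 100 mM Tris pH 8.0 after 15 min at room temperature, ex 480 nm/em 540 nm. Intensities were converted to A488 dye-equivalent concentration using an on-plate six-point A488 standard curve.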
Resorufin autofl – qHTS Assay for Spectroscopic Profiling in Resorufin Spectral Region | Compound fluorescence, resorufin region 547/598 nm, buffer; stronger effect = higher value | max dye-equivalent concentration, M | actives 0.04% (n = 59,000) | AID 588, 2007
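Compounds in 100 mM Tris buffer, pH 8.0, incubated 15 min at room temperature, then read with 547 nm excitation and 598 nm emission filters. Fluorescence was converted to dye-equivalent concentration using an on-plate six-point resorufin standard curve.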
Fluorescein fluor – qHTS Assay for Spectroscopic Profiling in Fluorescein Spectral Region | Compound autofluorescence, 480/540 nm, fluorescein-equivalent; stronger effect = higher value | max fluorescein-equivalent concentration, M | actives 0.91% (n = 59,000); in the data active means max fluorescein-equivalent concentration above about 10 nM; inconclusive means between about 1.1 nM and that limit
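Compounds were pin-transferred into 100 mM Tris buffer, pH 8.0, and incubated 15 min at room temperature. Fluorescence was read at 480 nm excitation/540 nm emission. Signals were normalized to an on-plate six-point fluorescein standard curve as dye-equivalent concentration.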
Numbers without * were called inactive. Unless noted, how the calls were made is not given here.

`Cc1nnc(SCc2ccccc2)n1N` gave A647 fluor 2.95e-08, TexasRed autofl inactive, Rhodamine autofl inactive, A488 fluor inactive, Resorufin autofl inactive and Fluorescein fluor inactive.
`Cc1c(N=Cc2ccc(Cl)o2)c(=O)n(-c2ccccc2)n1C` gave A647 fluor 3.07e-08, TexasRed autofl inactive, Rhodamine autofl inactive, A488 fluor inactive, Resorufin autofl inactive and Fluorescein fluor inconclusive.
Screening CCOC(=O)N1CCN(C2=Nc3cccc4cccc2c34)CC1 returned A647 fluor 1e-09, TexasRed autofl inactive, Rhodamine autofl inactive, A488 fluor inconclusive, Resorufin autofl inactive and Fluorescein fluor 4.8e-08M*.
For CCOc1cc(-c2ccc(N)c(OCC)c2)ccc1N the results were A647 fluor 1e-09, TexasRed autofl inactive, Rhodamine autofl inactive, A488 fluor inconclusive, Resorufin autofl inactive and Fluorescein fluor 9.79e-08M*.
For O=C1c2ccccc2C(=O)N1CCC(=O)N1CCCc2ccccc21 the results were A647 fluor 1.68e-08, TexasRed autofl inactive, Rhodamine autofl inactive, A488 fluor inactive, Resorufin autofl inactive and Fluorescein fluor inactive.
For CCOC(=O)c1cn(CC)c2cc(N3CCCCC3)c(F)cc2c1=O the results were A647 fluor 1.84e-08, TexasRed autofl inactive, Rhodamine autofl inactive, A488 fluor inactive, Resorufin autofl inactive and Fluorescein fluor inconclusive.
CCOC(=O)c1cnc(-n2nc(C)cc2C)nc1Nc1ccc(N(C)C)cc1 was read as A647 fluor 4.48e-08, TexasRed autofl inconclusive, Rhodamine autofl inactive, A488 fluor inactive, Resorufin autofl inactive and Fluorescein fluor inconclusive.
`Clc1ccc(CN2CCCN(Cc3ccc(Cl)cc3)C2c2cc3ccccc3c3ccccc23)cc1` gave A647 fluor 3.5e-09, TexasRed autofl inactive, Rhodamine autofl inactive, A488 fluor inactive, Resorufin autofl inactive and Fluorescein fluor 1.15e-08M*.
Nc1c(C(=O)Nc2ccccc2)sc2nc(-c3ccco3)ccc12 was read as A647 fluor 6.2e-09, TexasRed autofl inconclusive, Rhodamine autofl inactive, A488 fluor inactive, Resorufin autofl inactive and Fluorescein fluor 1.64e-08M*.
`CC1(C)S[C@@H]2[C@H](NC(=O)C(N)c3ccccc3)C(=O)N2[C@H]1C(=O)O` (some centres undefined) gave A647 fluor 1e-09, TexasRed autofl inactive, Rhodamine autofl inactive, A488 fluor inactive, Resorufin autofl inactive and Fluorescein fluor inconclusive.
`CN1CCN(Cc2nc3cccc4c3c([n+]2[O-])-c2ccccc2-4)CC1` gave A647 fluor 1e-09, TexasRed autofl inactive, Rhodamine autofl inactive, A488 fluor inactive, Resorufin autofl inactive and Fluorescein fluor 1.4e-08M*.
CCn1nc(C)c(/C=C2\CCCC3=C2OC(N)=C(C#N)C3c2c(C)nn(CC)c2C)c1C (centres undefined) was read as A647 fluor 1e-09, TexasRed autofl inactive, Rhodamine autofl inactive, A488 fluor inactive, Resorufin autofl inactive and Fluorescein fluor 2.42e-08M*.
Screening COc1ncc2nc(-c3cccs3)c(=O)n(CCC#N)c2n1 returned A647 fluor 1.36e-08, TexasRed autofl inactive, Rhodamine autofl inactive, A488 fluor inactive, Resorufin autofl inactive and Fluorescein fluor inconclusive.
For Cn1c(=O)c2[nH]c(CS(=O)(=O)Cc3nc4c([nH]3)c(=O)n(C)c(=O)n4C)nc2n(C)c1=O the results were A647 fluor 3.8e-09, TexasRed autofl inconclusive, Rhodamine autofl inactive, A488 fluor inconclusive, Resorufin autofl inactive and Fluorescein fluor 1.22e-07M*.
For CCOc1ccccc1NC(=O)CN(C)S(=O)(=O)c1ccc(OC)c(C)c1 the results were A647 fluor 1.1e-08, TexasRed autofl inactive, Rhodamine autofl inactive, A488 fluor inactive, Resorufin autofl inactive and Fluorescein fluor inactive.
CC(C)c1ccc2c(c1)CC[C@@H]1[C@@](C)(CN)CCC[C@@]21C was read as A647 fluor 1e-09, TexasRed autofl inactive, Rhodamine autofl inactive, A488 fluor inactive, Resorufin autofl inactive and Fluorescein fluor 1.16e-08M*.
For CCOC(=O)C1=C(C)OC(N)=C(C#N)C1c1cc(OC)c2c(c1)OCO2 (centres undefined) the results were A647 fluor 7.1e-09, TexasRed autofl inactive, Rhodamine autofl inactive, A488 fluor inactive, Resorufin autofl inactive and Fluorescein fluor inconclusive.
CN(C)c1ccc(/C=C/c2cc[n+]([O-])cc2)cc1 was read as A647 fluor 5e-09, TexasRed autofl inconclusive, Rhodamine autofl inactive, A488 fluor 1.51e-08M*, Resorufin autofl inactive and Fluorescein fluor 2.85e-07M*.
`Cc1nn2cnc3sc4c(c3c2nc1=O)CCCC4` gave A647 fluor 1.3e-09, TexasRed autofl inactive, Rhodamine autofl inactive, A488 fluor inactive, Resorufin autofl inactive and Fluorescein fluor 1.01e-08M*.
`Cc1cccc(-n2c(O)c(C=Nc3c(C)n(C)n(-c4ccccc4)c3=O)c3ccccc3c2=O)n1` gave A647 fluor 1e-09, TexasRed autofl inactive, Rhodamine autofl inactive, A488 fluor inconclusive, Resorufin autofl inactive and Fluorescein fluor 5.7e-08M*.
`CC(=O)N1CC=C2C(C#N)=C(N)C(C#N)(C#N)[C@H](c3ccoc3)[C@H]2C1` gave A647 fluor 6.05e-08, TexasRed autofl inactive, Rhodamine autofl inactive, A488 fluor inactive, Resorufin autofl inactive and Fluorescein fluor 3.07e-08M*.
CCOC(=O)c1cnc(-n2nc(C)cc2C)nc1NC was read as A647 fluor 1.8e-09, TexasRed autofl inactive, Rhodamine autofl inactive, A488 fluor inactive, Resorufin autofl inactive and Fluorescein fluor 1.02e-08M*.
Cc1onc(-c2c(F)cccc2Cl)c1C(=O)N1CCN(S(C)(=O)=O)CC1 was read as A647 fluor 3.98e-08, TexasRed autofl inactive, Rhodamine autofl inactive, A488 fluor inactive, Resorufin autofl inactive and Fluorescein fluor inconclusive.
`COc1ccc(N(CC(=O)NCc2ccco2)S(C)(=O)=O)cc1` gave A647 fluor 1e-09, TexasRed autofl inactive, Rhodamine autofl inactive, A488 fluor inactive, Resorufin autofl inactive and Fluorescein fluor inconclusive.
For CCOC(=O)C1CCCN(c2nc3ccccc3nc2C(C#N)C(=O)NCc2ccccc2)C1 (centres undefined) the results were A647 fluor 1e-09, TexasRed autofl inactive, Rhodamine autofl inactive, A488 fluor 4.98e-08M*, Resorufin autofl inactive and Fluorescein fluor 8.61e-07M*.
For CCCC(=O)Nc1ccc(NC(=O)Cc2ccccc2)cn1 the results were A647 fluor 3.3e-09, TexasRed autofl inactive, Rhodamine autofl inactive, A488 fluor inactive, Resorufin autofl inactive and Fluorescein fluor inconclusive.

Assay outcomes as filed in PubChem BioAssay.
